A selection: hits, their analogues and other compounds. The true share with any hit is near 3.2%.
Mcl1 Bid PPI: disrupts binding of human Mcl-1 to Bid peptide. Q07820. TR-FRET Mcl-1/Bid-Dy647 peptide binding, 1536-well. inhibition, % at 21.7 µM. actives 0.97% (n = 220,000). AID 1021;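 active = compounds that cut the binding signal by more than half at the single screening dose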;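 also: His-tagged Mcl-1 with europium anti-His antibody binding Bid BH3 peptide; 0% = Mcl-1 plus peptide wells and 100% = peptide-only wells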
14-3-3 Bad PPI: disrupts binding of bovine 14-3-3 zeta to phospho-Bad peptide; P63103; TR-FRET 14-3-3zeta/Dy647-pBad peptide displacement, 1 h; inhibition, % at 21.7 µM; actives 0.71% (n = 220,000);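 active = inhibition above about 70%, limit read from the data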;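 also: 0% = full 14-3-3 plus peptide FRET controls and 100% = background without 14-3-3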
Target sequence (P63103 whole entry, looked up): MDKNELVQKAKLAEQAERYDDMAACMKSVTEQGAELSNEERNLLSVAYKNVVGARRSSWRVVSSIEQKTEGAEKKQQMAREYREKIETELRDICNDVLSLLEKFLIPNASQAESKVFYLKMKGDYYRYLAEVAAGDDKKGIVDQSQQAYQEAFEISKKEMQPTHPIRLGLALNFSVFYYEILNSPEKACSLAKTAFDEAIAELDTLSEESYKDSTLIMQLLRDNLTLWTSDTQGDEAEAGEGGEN
Mcl-1 Bim block: inhibitors of Bim-Mcl-1 interaction, human; actives 0.1% (n = 190,000); AID 1009; Bead-based flow cytometry, Bim peptide-Mcl-1 binding; inhibition, % at 10 µM; Q07820; in the data active = inhibition above about 40%;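 also: 0% = no compound tracer wells and 100% = peptide blocker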
Mcl1-Noxa inh: disrupts binding of human Mcl-1 to Noxa peptide. TR-FRET Mcl-1/Noxa peptide binding, 2 h. inhibition, % at 21.7 µM. Q07820. actives 1.5% (n = 220,000). AID 1022;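 active = compounds that cut the protein-peptide binding signal by more than 50% relative to plate controls in a single-dose test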;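 also: His-tagged Mcl-1 with rhodamine Noxa BH3 peptide and terbium anti-His antibody; 0% = Mcl-1 plus Noxa peptide wells and 100% = peptide-only wells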
NCF1 inh: blocks human p47phox regulatory protein of NADPH oxidases. P14598. actives 0.53% (n = 220,000). inhibition, % at 24.7 µM. p47phox/p22phox peptide binding, fluorescence polarization, 2 h;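 active = inhibition above about 30%, limit read from the data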;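 also: 0% = p47phox with labelled peptide and 100% = labelled peptide alone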
Target sequence (P14598 whole entry, looked up): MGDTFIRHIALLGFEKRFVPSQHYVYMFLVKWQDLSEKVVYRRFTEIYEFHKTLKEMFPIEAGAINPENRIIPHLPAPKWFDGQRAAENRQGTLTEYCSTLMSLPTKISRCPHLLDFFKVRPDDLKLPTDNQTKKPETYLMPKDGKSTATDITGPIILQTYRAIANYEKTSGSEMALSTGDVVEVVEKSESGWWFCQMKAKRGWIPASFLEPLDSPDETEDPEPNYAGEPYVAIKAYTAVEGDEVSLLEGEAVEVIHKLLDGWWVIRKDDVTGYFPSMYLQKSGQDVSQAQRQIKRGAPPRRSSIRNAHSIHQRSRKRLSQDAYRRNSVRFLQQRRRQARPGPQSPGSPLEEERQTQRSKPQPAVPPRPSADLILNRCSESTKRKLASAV
* marks the source's active call; other numbers are inactive results; / = no result given; [ ] = another dose, or the depositor's remark.

SMILES	Mcl1 Bid PPI	14-3-3 Bad PPI	Mcl-1 Bim block	Mcl1-Noxa inh	NCF1 inh
COCC(C)NCc1ccc(OC)c(Br)c1 (centres undefined)	-3.1	34.0	1.0	29.8	0.7
CSc1cccc(NC(=S)N(CCCN2CCCC2)Cc2cccn2Cc2ccc(Cl)cc2)c1	-26.6	35.6	-5.0	9.9	32.1*
Cc1ccc(C)n1-c1cccc(C(=O)O)c1	88.4*	42.8	13.0	98.9*	-12.9
CC(C(=O)Nc1cc([N+](=O)[O-])ccc1Cl)N1CCN(c2ccc(O)cc2)CC1 (centres undefined)	-61.6	-6.9	-1.0	78.0*	11.8
O=C(Nc1ccc(O)cc1)C1CC=CCC1 (centres undefined)	-59.1	/	6.0	56.4*	56.4*
S=C(Nc1cccc(Cl)c1)N(CCCN1CCCC1)Cc1cccn1Cc1ccc(Cl)cc1	-39.4	25.1	-3.0	22.2	43.4*
O=Cc1ccc(-c2nc3ccccc3s2)o1	-18.5	6.5	2.0	-11.0	-4.4
CCCCN(C)C(=S)Nc1ccsc1C(=O)OC	-19.9	-4.8	-3.0	8.8	45.1*
CCOC(=O)c1nn(-c2ccccc2)c(C#N)c1N	-29.2	-8.8	41.0*	2.5	-6.9
C#CCOCCOCCOCCNc1nc(N2CCN(C(=O)[C@H]([C@@H](C)CC)n3cc([C@@H](N)Cc4ccc(O)cc4)nn3)CC2)nc(N2CCN(C(=O)[C@H](Cc3cc4ccccc4[nH]3)n3cc([C@@H](N)C(C)CC)nn3)CC2)n1 (some centres undefined)	21.2	8.2	-3.0	24.7	18.6
O=C(c1ccc(Cl)c([N+](=O)[O-])c1)N1CCN(Cc2ccc3c(c2)OCO3)CC1	-17.9	-12.1	2.0	0.5	-5.4
CCN(CC)C(=O)C1CCCN(Cc2cccc(F)c2)C1 (centres undefined)	64.3*	57.5	-3.0	34.4	3.8
COC(=O)c1ccc2c(=O)n(C3CCCCC3)c(SCC#N)nc2c1	-1.8	73.5*	2.0	-10.2	-3.9
CCSc1nnc(NC(=O)CSc2nnc(CNC(=O)c3ccc(OC)c(OC)c3)o2)s1	-32.0	-4.6	4.0	13.4	-9.3
CC(C(=O)Nc1ccccc1)N(C)CCOc1ccc(Br)cc1 (centres undefined)	-7.9	-12.4	-2.0	9.9	-1.2
CC(=O)Nc1ccc(Nc2ccc3c4c(cc(=O)n3C)-c3ccccc3C(=O)c24)cc1	1.2	-0.2	8.0	56.5*	5.5
O=C(CNC(=O)c1ccccc1)OCc1cc(=O)n2cc(Br)ccc2n1	-11.1	-12.2	-7.0	13.9	-2.9
CCNC(=S)N1CCN(CCN=CC2=C(O)CC(c3ccco3)CC2=O)CC1 (centres undefined)	-70.3	-8.4	0.0	-0.1	-0.1
O=C(N1CCN(c2ccccc2F)CC1)C1(c2cccs2)CCOCC1	-40.5	15.5	-5.0	12.9	1.4
CC1(C)CC(=O)C2=C(C1)OC(N)=C(C#N)C2c1cccc(OC(=O)c2ccco2)c1 (centres undefined)	97.1*	3.3	-5.0	-6.0	-1.5
C=CCc1c(C)nc(-c2ccccc2)nc1N/N=C(\C)c1ccc(N)cc1	-19.5	74.2*[fluorescence artefact?]	-1.0	10.8	-0.8
CC(C)N(Cc1cn[nH]c1-c1ccc(-c2ccccc2)cc1)Cc1nccn1C	-13.9	-15.7	-3.0	11.8	-7.0
O=C(NCc1ccccc1)c1ncn[nH]1	-66.7	-0.5	/	-9.1	-9.1
COc1cc2[nH]c(=S)n(N(C(C)=O)C(C)=O)c(=O)c2cc1OC	96.8*	5.7	-3.0	8.2	-4.1
CCOC(=O)c1c(C)[nH]c(C(=O)COC(=O)c2cnc(C)cn2)c1C	-17.9	79.5*	-3.0	-4.1	-9.4
SMILES	Mcl1 Bid PPI	14-3-3 Bad PPI	Mcl-1 Bim block	Mcl1-Noxa inh	NCF1 inh
CN1CCc2c(sc(NC(=O)c3cc4cc([N+](=O)[O-])ccc4s3)c2C(N)=O)C1	-23.1	72.0*	1.0	4.0	77.4*
COCCn1nnnc1C(c1ccc(Cl)cc1)N1CCSCC1 (centres undefined)	-24.6	74.5*	2.0	21.6	-3.0
O=C(O)c1c2c(nc3ccccc13)/C(=C/c1ccc(O)cc1)CC2	-19.2	35.2	2.0	55.1*	-8.1
CCc1c(C)c(C#N)c2[nH]c3ccccc3n2c1=S	-3.4	-14.8	/	18.0	30.3*
CCOC(=O)c1[nH]cnc1C(=O)Nc1ccc(F)cc1	-20.7	-5.1	-2.0	15.9	1.8
Cc1cc2nc(C3CCCN(C(=S)Nc4ccccc4C)C3)[nH]c2cc1C (centres undefined)	-63.6	-17.3	9.0	-8.2	-10.3
Cn1c2c(c(=O)n(C)c1=O)C1c3cc(Cl)ccc3OCC1CO2 (centres undefined)	96.4*	-16.5	0.0	2.4	0.2
O=C(O)c1cc(-c2cccc([N+](=O)[O-])c2)n[nH]1	-19.7	-7.2	0.0	22.5	-5.9
COc1cc(CNCc2ccccc2)c(Br)cc1OC1CCCC1	-13.7	-11.8	-2.0	18.2	-1.4
CCOc1ccc2nc(C)cc(Nc3ccc4c(c3)OCCO4)c2c1	-22.4	-6.6	3.0	15.4	-32.0
CCOC(=O)C(=Nc1ccc(Cl)cc1)NO	-32.8	3.6	-7.0	2.7	-11.6
CC(C)(C)c1nc2ccccc2c2nnc(SCC(=O)Nc3nccs3)n12	-6.7	5.3	1.0	17.9	-4.8
CCOC(=O)Cc1cc(-c2ccc(F)cc2)nc2ccc3ccccc3c12	-12.3	-24.6	-4.0	-5.7	-2.1
Cc1cc(C)c2c(c1)C1C=CCC1C(c1ccc(S(=O)(=O)N3CCOCC3)cc1)N2 (centres undefined)	70.0*	-9.9	0.0	95.3*	-11.3
O=C(NCCN1C(=O)S/C(=C\c2cccs2)C1=O)c1ccc(=O)[nH]c1	0.1	10.7	-4.0	39.5	-4.6
O=C(NCCCCc1ccccc1)C1CC(c2ccccc2[N+](=O)[O-])=NO1 (centres undefined)	8.0	6.4	-3.0	100.1*	-14.2
Clc1nc(Cl)nc(-c2cn(-c3ccccc3)c3ccccc23)n1	35.3	23.5	/	28.3	-15.6
CCCN1CCC(NC(=S)Nc2ccc([N+](=O)[O-])cc2)CC1	-25.3	-3.7	-2.0	9.1	/
O=C(O[C@@H]1OC2COC(=O)c3cc(O)c(O)c(O)c3-c3c(cc(O)c(O)c3O)C(=O)O[C@@H]([C@H]1O)[C@@H]2O)c1cc(O)c(O)c(O)c1	-28.9	52.9	11.0	113.1*	-4.5
O=c1c(C(c2ccc(O)cc2)c2c(O)nc3n(c2=O)CCCS3)c(O)nc2n1CCCS2	-88.2	28.0	3.0	51.6*	-30.7
CN1CCc2c(sc(NC(=O)c3ccc(S(=O)(=O)N4CCc5ccccc54)cc3)c2C(N)=O)C1	28.4	48.5	/	51.8*	-33.6
CC1CN(C(=O)N2c3ccccc3Sc3ccccc32)C(C)CC1=O (centres undefined)	-17.6	-0.6	-2.0	70.2*	-9.9
c1cc(CNCC2CCCO2)ccn1 (centres undefined)	-19.8	-14.2	-3.0	-19.6	-15.3
O=C(c1cc([N+](=O)[O-])[nH]n1)N1CCSCC1	-4.0	0.5	/	6.8	1.4
COc1ccccc1NC(=S)NC1CCC(CC2CCC(NC(=S)Nc3ccccc3OC)CC2)CC1 (centres undefined)	-34.6	-5.6	3.0	25.5	-5.0
Cc1nn(CCC(=O)O)c2nc(-c3cccnc3)cc(C(F)(F)F)c12	45.2	72.9*	0.0	24.6	-6.5
